For 36 compounds, growth results are on record in PubChem BioAssay (NCI).

Where “and” joins values, the source holds several entries; their conditions need not be identical. Equal values may be shown once. Compounds without any hit were thinned out: in the full panel of roughly 83,000, 20% have a hit.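 Cell lines were cultured in 96-well plates, exposed to a single compound concentration, and assessed for percent growth 48 hours later.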 Calls of active or inactive are those of the source.

The first assay relates to OVCAR-5 ovarian. Kind of assay: NCI-60 one-dose screen, 48 h (100 = growth as untreated, 0 = no growth, -100 = all killed). The conditions noted are these: 10 µM. As to the method:
Growth inhibition of the OVCAR-5 human tumor cell line is measured as a screen for anti-cancer activity. Cells are grown in 96 well plates and exposed to the test compound for 48 hours. Compounds are tested at a single concentration, which is 10^-5 M for most compounds. The reported endpoint is percent growth (GI% or GIPRCNT), where numbers from 0 - 100% represent growth inhibition, and numbers from -100% - 0 represent cell death. For example, a value of 40 represents 60% growth inhibition. A value of 0 means no net growth occurred over the course of the experiment. A value of -40 indicates 40% of cells at the beginning of the experiment died by the end of the experiment. A value of -100 means all cells are dead at the end of the experiment.
NCI-60 Human Tumor Cell Lines Screen was performed using the standard one-dose NCI protocol, which is described in more detail at https://dtp.cancer.gov/discovery_development/nci-60/default.htm.
Compounds with GIPRCNT values below 10 were considered active. Activity score was based on GIPRCNT using the following formula: […]
Score is 0 for GIPRCNT values of 100 or above, 50 for GIPRCNT values of 0, and 100 for GIPRCNT values of -100.
With `COc1ccc(-c2cscc2N)cc1`, the growth was 87.5% (inactive).
Same read-out and setting: the figure for `O=C(O)c1c(Cl)c(Cl)c(Cl)c(Cl)c1-c1c2cc(I)c(=O)c(I)c-2oc2c(I)c(O)c(I)cc12` is 107% (inactive) and 98.5% (inactive) and 104% (inactive); for `O=C(Nc1c(Cl)cccc1Cl)Oc1cccc2cccnc12` it is 103% (inactive).
Still for that read-out and setting: the figure for `O=C(Nc1cccc(Br)c1)Oc1cccc2cccnc12` is 108% (inactive).

The same assay, now with this note: 10 µM unless noted.
As for `CCCCCC(CCCCC)C(=O)O`, the growth is 110% (inactive).
Still for that read-out and setting: the figure for `CCOC(=O)/C=C/c1ccc([N+](=O)[O-])o1` is 75% (inactive); for `CC(C)c1ccc2nc3ccc(C(=O)NCCN4CCN(c5ccccc5)CC4)cn3c(=O)c2c1` it is 91.1% (inactive).
For `COC(=O)Nc1nc2ccc(C(=O)c3ccccc3)cc2[nH]1`, the growth is 20.7% (inactive) and 47.1% (inactive).
On the same count and under the same terms, the figure for `COc1ccc2nc3cc(Cl)ccc3c(NCCNc3c4ccc(Cl)cc4nc4ccc(OC)cc34)c2c1` is -90.1% (active).
As to `O=C(O)c1ccc2c3c(ncnc13)-c1ccccc1C2=O`, the growth is 116% (inactive).
As to `CCC(CC)COC(=O)c1ccc(O)c(O)c1`, the growth is 91.3% (inactive).
The same measure, in the same setting: next, `Cc1ccc2nc(C[n+]3ccc4ccccc4c3)ccc2c1`: 79.7% (inactive).
The same measure, in the same setting: the figure for `Cc1ccnc(NC(c2ccccc2)c2ccc3cccnc3c2O)c1` (stereo not given) is 69.9% (inactive).
On the same count and under the same terms, next, `Oc1ccc(/C=N/NC(=S)Nc2ccccc2)nc1`: 34.1% (inactive).
Regarding `OC(CNc1ccnc2cc(Cl)ccc12)CNc1ccnc2cc(Cl)ccc12`, the growth is 79.5% (inactive).
The same measure, in the same setting: next, `O=C(Oc1cccc2cccnc12)c1ccccc1`: 105% (inactive) and 107% (inactive).
On to `Nc1ccc(SSc2ccc(N)cc2)cc1`, for which the growth is 101% (inactive).
For the compound `O=C1C2=C(Nc3cc([N+](=O)[O-])ccc3N2)OC1c1c2ccccc2cc2ccccc12` (stereo not given), the growth is 75.8% (inactive).
The same measure, in the same setting: next, `COc1ccccc1OC(=O)Oc1ccccc1OC`: 117% (inactive) and 97.6% (inactive); `CNC(=O)N/N=C/c1ccc([N+](=O)[O-])o1`: 110% (inactive).
On the same count and under the same terms, the figure for `NC(N)=N/N=C/c1ccc([N+](=O)[O-])o1` is 123% (inactive).
Still for that read-out and setting: next, `Cc1ccc2nc(-[n+]3cc4ccccc4cc3C)ccc2c1`: 61.4% (inactive).
For the compound `CN(C)CCOc1ccc2c(c1)C(=O)/C(=C\c1ncc([N+](=O)[O-])n1C)C2`, the growth is -21.1% (active).
On the same count and under the same terms, next, `S=C(NCCNC(=S)[S][Sn]([c]1ccccc1)([c]1ccccc1)[c]1ccccc1)[S][Sn]([c]1ccccc1)([c]1ccccc1)[c]1ccccc1`: -93.6% (active); `CCCCCCCCCCCCCCCCN(CC)CC`: -57.3% (active); `COC(=O)c1nc(=S)[nH]c(C(=O)OC)c1C(=O)c1ccc2ccccc2c1`: 101% (inactive).
Same read-out and setting: next, `CN(C)C(=O)SC1=C(c2c(Cl)cccc2Cl)C(=O)c2ccccc21`: 106% (inactive); `CC1(C)CC([P+](c2ccccc2)(c2ccccc2)c2ccccc2)=NN1`: 67.7% (inactive).
On to `CC(=Nc1ccc(N(C)C)cc1)c1ccccc1`, for which the growth was 106% (inactive).
`NC(=S)N/N=C\c1nccc2c(C(F)(F)C(F)(F)C(F)(F)F)cccc12`: the growth is 42.3% (inactive).
Consider `Nc1ncnc2c1ncn2C1OC(CO)C(O)C1O` (stereo not given), for which the growth is 122% (inactive) and 127% (inactive).
Still for that read-out and setting: the figure for `Cn1c2ccccc2c2nnc(N/N=C/c3ccccn3)nc21` is 40.6% (inactive); for `N#Cc1ccc([N+](=O)[O-])o1` it is 107% (inactive); for `c1ccc2c(c1)Nc1cc3ccccc3cc1N2` it is 69.7% (inactive).
On the same count and under the same terms, the figure for `CCC1OC(OC)C=CC1=O` (stereo not given) is 123% (inactive); for `Cn1c2c(c3ccccc31)CCN1C[C@@H]3CCCC[C@H]3C[C@@H]21` it is 25% (inactive).

Staying with this assay, now noted: 100 µM.
For the compound `COc1ccc(-c2cscc2N)cc1`, the growth is 78.9% (inactive).
The same measure, in the same setting: the figure for `O=C(O)c1c(Cl)c(Cl)c(Cl)c(Cl)c1-c1c2cc(I)c(=O)c(I)c-2oc2c(I)c(O)c(I)cc12` is -42.9% (active); for `O=C(Nc1c(Cl)cccc1Cl)Oc1cccc2cccnc12` it is 34.1% (inactive).
On the same count and under the same terms, the figure for `O=C(Nc1cccc(Br)c1)Oc1cccc2cccnc12` is 9.37% (active).
